ALOX12 inhib – qHTS Assay for Inhibitors of 12-hLO (12-human lipoxygenase); Polyunsaturated fatty acid lipoxygenase ALOX12 (Homo sapiens), P18054; purified 12-hLO, xylenol orange hydroperoxide absorbance; Potency, µM (titrated, usually from 57.1 µM), inactives show at the top dose activity change, negative = inhibition, most hits filed as inhibitors; 150,000 tested, 0.12% active; note: nearly all actives have a fitted effect of over 55% in size
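Xylenol orange chromogenic assay: hydroperoxide from 12hLO oxidises Fe(II), giving red-shifted Fe(III)-XO absorbance. Conditions: 150 nM enzyme, 40 uM arachidonic acid, 25 mM Hepes pH 7.0, 0.01% Triton X-100, 30 min, room temperature.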
ALOX15B inhib – qHTS Assay for Inhibitors of 15-hLO-2 (15-human lipoxygenase 2); AID 881, 2007; 110,000 tested, 0.56% active; Potency, µM (highest dose often 57.1 µM), without a hit: at the top dose activity change, negative = inhibition, usual class: inhibitors; purified 15hLO-2, xylenol orange hydroperoxide absorbance; note: nearly all actives have a fitted effect of over 60% in size
Target sequence (O15296 whole entry, looked up): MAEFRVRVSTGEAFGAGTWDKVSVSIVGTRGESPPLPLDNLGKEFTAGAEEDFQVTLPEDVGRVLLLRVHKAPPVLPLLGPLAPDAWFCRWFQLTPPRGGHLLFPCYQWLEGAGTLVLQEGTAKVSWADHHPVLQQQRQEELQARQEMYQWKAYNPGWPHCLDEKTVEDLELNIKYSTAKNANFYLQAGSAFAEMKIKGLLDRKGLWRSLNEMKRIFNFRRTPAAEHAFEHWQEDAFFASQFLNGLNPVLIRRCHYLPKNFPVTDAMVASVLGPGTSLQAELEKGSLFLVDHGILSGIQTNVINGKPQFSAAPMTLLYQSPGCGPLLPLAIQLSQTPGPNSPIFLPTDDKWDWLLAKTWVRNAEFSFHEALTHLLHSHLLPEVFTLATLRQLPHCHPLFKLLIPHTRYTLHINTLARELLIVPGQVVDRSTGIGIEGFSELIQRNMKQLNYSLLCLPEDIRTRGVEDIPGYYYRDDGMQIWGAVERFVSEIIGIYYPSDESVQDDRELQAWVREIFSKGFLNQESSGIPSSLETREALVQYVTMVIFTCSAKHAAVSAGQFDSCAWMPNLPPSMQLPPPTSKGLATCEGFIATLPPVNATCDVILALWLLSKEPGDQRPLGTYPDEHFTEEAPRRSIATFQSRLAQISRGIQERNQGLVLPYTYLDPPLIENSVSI
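Read-out: hydroperoxide product oxidises ferrous iron, measured as xylenol orange complex via the 573-to-405 nm absorbance ratio after 30 min. Reaction: 50 nM enzyme, 15 min compound preincubation, 45 uM arachidonic acid, 90 min RT, Hepes pH 7.5 with Triton X-100.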
An asterisk follows results filed as active; ? = inconclusive; · = not tested or not shown; ! = a repeat was not active; [ ] = another dose, or the depositor's remark. This is one part of a sample in which hits are shown more often than they occur. Calls come from the whole dose curve; as a rule, active = well fitted curve in the direction sought with a large enough effect; inconclusive = small, poorly fitted or top-dose-only effect, or another doubt; inactive = no such curve, though single readings can be large; an effect the other way counts as inactive or inconclusive. % is set by controls: 0 for no effect and ±100 for the full control effect; potency is the fitted concentration of half-maximal effect.

SMILES	ALOX12 inhib	ALOX15B inhib
CC(=O)[C@]1(O)CC[C@@H]2[C@H]3C[C@@H](C)C4=CC(=O)CC[C@@]4(C)[C@H]3[C@@H](O)C[C@]21C	-2.5%[11.4 µM]	-3.2%[11.4 µM]
COc1ccccc1NC(=S)NC(=O)C1CC1	-1.0%	·
CCOC(=O)c1cc(-c2ccc(/C=C3/C(=O)NC(=O)C(C#N)=C3C)o2)ccc1Cl	-20.0%	25.1µM*
Cc1ccc(NC(=S)NCCc2c[nH]c3ccccc23)cc1	?	25.1µM*
O=C(O)[C@@H](c1ccccc1)[C@@H](C(=O)O)c1ccccc1	-0.2%[11.4 µM]	-4.6%[11.4 µM]
COC(=O)CSC1=NS(=O)(=O)c2ccccc21	1.4%	?
COc1cc(OC)c(C2CC(=O)N3CN(c4ccccc4)CSC3=C2C#N)cc1OC (stereo not given)	-22.1%	10µM*
CC(C)OC(=O)c1cc(-c2ccc(C=O)o2)ccc1Cl	-3.6%	·
C[C@H](N)C(=O)OC(C)(C)Cc1ccc(Cl)cc1	-3.7%	36.2%
N#C/C(=C/c1ccc(N2CCOCC2)o1)c1ccc(Br)cc1	?	10µM*
COC1=CC(=O)C(C(=O)c2ccccc2)=CC1=O	-22.4%	-21.7%
Cc1ccc(C(=O)NC(=S)Nc2ccc(NC(=O)c3cccc(Cl)c3)cc2)cc1	2.1%	·
Nc1nc2c(nc(Br)n2[C@@H]2O[C@H]3COP(=O)(O)O[C@@H]3[C@H]2O)c(=O)[nH]1	-2.7%	3.8%
C/C(=N\Nc1nc2ccccc2s1)c1cccs1	12.6µM*	·
COc1cc(/C=C/c2ccccc2)oc(=O)c1	-7.7%	-7.5%
Cc1ccc(C)c(N(CC(=O)N/N=C/c2ccc(-c3ccc([N+](=O)[O-])cc3)o2)S(=O)(=O)c2ccccc2)c1	-10.9%	?
N#C/C(=C\c1ccc(N2CCOCC2)o1)c1ccccc1	-13.6%	10µM*
CC(=O)O[C@@H]1C[C@]2(C)[C@H](C[C@@H](O)[C@H]3[C@@]4(C)CC[C@@H](O)[C@@H](C)[C@@H]4CC[C@@]32C)/C1=C(\CCC=C(C)C)C(=O)O	-4.2%	-13.3%
O=C(/C=C\c1ccc(O)cc1)c1ccc(O)cc1O	-9.8%	-18.8%
NCCOc1ccccc1Cc1ccccc1	5.6%	43.1%
C#CCN1C(C)=C(C(=O)OC)[C@@H](c2cccc([N+](=O)[O-])c2)C(C(=O)OCC)=C1C	-3.8%	-8.9%
OC[C@@H]1O[C@@H](n2cnc3c(NC4CCCCC4)ncnc32)[C@@H](O)[C@H]1O	-5.6%	3.8%
COC(=O)c1ccc2c(c1)C(C)(C)C(/C=C/c1ccc(O)cc1)=[N+]2C	-24.7%	-16.4%[11.4 µM]
Oc1cccc(Nc2ccccc2)c1	-3.1%	-25.5%
COc1ccc(-n2nc3cc(C)c(N)c(Br)c3n2)cc1	25.1µM*	10µM*
SMILES	ALOX12 inhib	ALOX15B inhib
O=C(NC(=S)Nc1ccc(N2CCOCC2)c(Cl)c1)c1cncc(Br)c1	-29.1%	·
Oc1ccccc1C1Nc2cccc3cccc(c23)N1	?	2µM*
CC/C=C\C/C=C\C/C=C\CCCCCCCCCCCC(=O)O	-4.5%	·
CCN(CC)[C@@H](C)CN1c2ccccc2Sc2ccccc21	?	12.6µM*
O=C(CSC1=NS(=O)(=O)c2ccccc21)Nc1ccccc1	3.1%	12.6µM*
COc1cccc2c1[C@@H]1CN(CCCCn3c(=O)[nH]c4c(sc5ncc(-c6ccccc6)nc54)c3=O)C[C@H]1CO2	9.3%	45.2%
O=C(O)CCCC[C@H]1CCSS1	-5.9%	4.9%
CC(C)c1cc(Nc2cccc(O)c2)cc(C(C)C)c1O	?	12.6µM*
CCCc1ccc(/C=C2\C(=O)c3ccccc3C(O)=C2C(=O)OCC)cc1	-22.1%	6.31µM*
O=C(O)[C@H]1[C@H](C(=O)O)[C@H](C(=O)O)C[C@@H]1C(=O)O	0.3%[11.4 µM]	-4.9%[11.4 µM]
Cc1cccc2sc(N)nc12	0.4%	-5.0%
CCOC(=O)C1=NN(c2ccccc2)C(=O)/C1=C\c1ccc(N(C)C)cc1	-1.8%	5.8%
COc1ccccc1C1Nc2cccc3cccc(c23)N1	-7.6%	?
CCOC(=O)CN1C(=O)S/C(=C/c2ccc(N3CCCCC3)o2)C1=O	-5.4%	-21.2%
Oc1ccc(NCc2ccccc2OCc2ccccc2F)cc1	?	12.6µM*
CCOC(=O)c1ccccc1N/C=C1\CCCC1=O	-7.2%	2.7%
CC(C)(C)C(=O)NC(=S)NCCc1ccccc1	12.6µM*	12.6µM*
COC(=O)C(Sc1nc(C)cc(C)c1C#N)c1ccccc1 (stereo not given)	-10.7%	-4.7%
O=C(NC(=S)Nc1ccccc1N1CCOCC1)c1ccc(-c2cccc(Cl)c2)o1	-8.3%	·
Nc1ncnc2c1nc(Sc1ccc(Cl)cc1)n2[C@@H]1O[C@H]2COP(=O)(O)O[C@@H]2[C@H]1O	-3.6%	1.4%
NC(=S)c1ccc[n+]([C@@H]2O[C@@H](COP(=O)([O-])OP(=O)(O)OC[C@@H]3O[C@@H](n4cnc5c(N)ncnc54)[C@@H](OP(=O)(O)O)[C@H]3O)[C@@H](O)[C@H]2O)c1	-9.5%	11.0%
CC/C=C\C/C=C\C/C=C\CCCCCCCC(=O)O	-5.3%[0.00818 µM]	14.1µM*!
O=C(O)[C@H]1C[C@H](C(=O)O)N1	3.6%	13.3%
CC1(C)[C@@H]2CC[C@]1(CC(=O)O)[C@H](Cl)C2	0.6%[11.4 µM]	2.1%[11.4 µM]
COCCN(CCOC)C(=O)c1ccc(Cc2nc3ccccc3[nH]2)cc1	-5.9%	·
SMILES	ALOX12 inhib	ALOX15B inhib
COC(=O)c1ccccc1N/C=C1\CCc2c(c(C)nn2-c2ccccn2)C1=O	-20.7%	2.51µM*
O=C(NC(=S)Nc1ccc(N2CCCCC2)c(Cl)c1)c1ccc2c(c1)OCCO2	?	10µM*
O=C(N/N=C/c1cccc([N+](=O)[O-])c1)c1cccs1	-4.4%	·
C/C(=N\NC(=S)NCCc1ccccc1)c1cccs1	3.98µM*	·
COC(=O)c1ccc2c(c1)C(C)(C)C(/C=C/c1ccc(OC)c(OC)c1OC)=[N+]2C	?	12.6µM*
O=c1c(-c2ccc3c(c2)OCCO3)coc2cc(O)cc(O)c12	?	3.5%
COc1ccc(NC(=S)NCCc2ccccc2)c(OC)c1	-15.6%	-27.5%
Cc1ccc(NS(=O)(=O)c2cc(C(=O)O)ccc2Cl)cc1C	-0.6%	·
CCOc1ccc(NS(=O)(=O)c2ccc(C)c(C(=O)O)c2)cc1	-2.3%	·
O=C(O)[C@@H]1[C@@H](C(=O)Nc2ccccc2)[C@@H]2C=C[C@@H]1O2	2.9%[11.4 µM]	-17.8%[11.4 µM]
O=C(NCCN1CCOCC1)c1ccc(Cc2nc3ccccc3[nH]2)cc1	-0.5%	·
COc1cc(OC)cc(C(=O)NCCNC(=O)c2ccccc2)c1	-2.5%	8.0%
COc1ccccc1NC(=S)NCCc1ccc(Cl)cc1	14.1µM*	?
COc1ccccc1NC(=S)NC(=O)C(C)(C)C	12.6µM*	-24.2%
COc1cc(/C=N/N(C)c2ccccc2)cc(Cl)c1O	?	10µM*
c1ccc(Cn2nc(-c3ccccc3)nc2-c2ccccc2)cc1	-3.5%	·
C[C@@]12CCC(=O)C=C1CC[C@H]1[C@@H]2[C@@H](O)C[C@]2(C)[C@@H]1CC[C@@]2(O)C(=O)COC(=O)C1CCCC1	4.8%[11.4 µM]	-6.9%[11.4 µM]
CC(C)(C)c1ccc(O)c(O)c1	-14.2%	5.01µM*
CN[C@@H](CC(C)C)C(=O)N[C@@H]1C(=O)N[C@H](CC(N)=O)C(=O)N[C@H]2C(=O)N[C@H]3C(=O)N[C@H](C(=O)N[C@H](C(=O)O)c4cc(O)cc(O)c4-c4cc3ccc4O)[C@H](O)c3ccc(c(Cl)c3)Oc3cc2cc(c3O[C@@H]2O[C@@H](CO)[C@@H](O)[C@@H](O)[C@H]2O[C@H]2C[C@](C)(N)[C@H](O)[C@H](C)O2)Oc2ccc(cc2Cl)[C@@H]1O	-7.6%	-14.0%
c1ccc([C@H](c2cccc3c2ccc2ccccc23)[C@H](c2ccccc2)c2cccc3c2ccc2ccccc23)cc1	5.7%[11.4 µM]	-1.0%[11.4 µM]
CCc1ccccc1N1CSC2=C(C#N)C(c3cc(OC)c(OC)cc3OC)CC(=O)N2C1 (stereo not given)	?	10µM*
O=c1c(-c2ccccc2)coc2cc(O)cc(O)c12	11.2µM*	4.8%
